# Assay results published in PubChem BioAssay.
# Activity calls are given as the source filed them.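 How the source made its calls, unless noted: active means thallium flux through the channel raised or lowered by more than 3 SD from vehicle-only wells, actives on both sides; inactive means the rest.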
# Experiments:
# [1] = modulation of C. elegans fzo-1 (AID 1259413; call rule not given here;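 further: fzo-1 mutant C. elegans worms in liquid wells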); settings: C. elegans fzo-1 modulator screen, mean read-out; stronger effect = higher value
# [2] = liver-stage malaria parasite growth inhibition, primary screen, cell-based, HepG2, luciferase luminescence, HepG2 viability (AID 624349; in the data active means parasite load remaining mostly below about 12%, no sharp cut-off; inactive means mostly above about 10%;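 further: 100% = mean of DMSO negative control wells on the same plate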); settings: P. berghei liver stage in HepG2, luciferase luminescence, concentration not given here; parasite load remaining: stronger effect = lower value; viability: measured here: HepG2 viability without parasites
# [3] = Cy5 fluorescence interference with SSB-bound oligo, artefact control for HCV NS3 helicase inhibitor project, biochemical, NIH Clinical Collection, E. coli SSB (AID 743268; call rule not given here)
# [4] = test system: Hepatitis C virus NS3 helicase; assay: HCV NS3 helicase inhibitors, primary screen, biochemical, fluorescence polarization, NIH Clinical Collection (AID 743270; call rule not given here); settings: NS3 helicase binding to Cy5-dT15 DNA, stronger effect = higher value, concentration not given here
# [5] = target: Single-stranded DNA-binding protein (Escherichia coli (strain K12)) (UniProt P0AGE0); assay: E. coli SSB displacement from DNA, counter-screen for HCV NS3 helicase inhibitor project, biochemical, fluorescence polarization, NIH Clinical Collection (AID 743271; in the data active means inhibition above about 28%); settings: stronger effect = higher value, concentration not given here
# [6] = fluorescence interference in NS3h assay format, artefact control for HCV NS3 helicase inhibitor project, biochemical, NIH Clinical Collection (AID 743272; call rule not given here;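 further: HCV NS3 helicase with a Cy5 labelled single stranded DNA probe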); settings: fluorescence interference counterscreen, stronger effect = lower value
# [7] = test system: F380Y; assay: modulators of BK channel variants, profiling panel, selectivity assay, cell-based, U2OS BacMam, thallium flux, beta subunits (AID 1259406); settings: at 30 µM;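 further: initial slope of Thallos dye fluorescence rise after thallium is added; log ratio against the mean of 0.3% DMSO vehicle wells on the same plate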
# [8] = test system: F380Y/beta1; assay: as above; settings: at 30 µM
# [9] = test system: F380Y/beta2Delta; assay: as above; settings: at 30 µM
# [10] = test system: F380Y/beta4; assay: as above; settings: at 30 µM
# [11] = target: Calcium-activated potassium channel subunit alpha-1 (Homo sapiens) + Leucine-rich repeat-containing protein 26 (Homo sapiens) (UniProt Q12791+Q2I0M4); assay: as above; settings: F380Y/Slo1WT/gamma1, at 30 µM
# [12] = test system: R275C; assay: as above; settings: at 30 µM
# [13] = test system: R275C/beta1; assay: as above; settings: at 30 µM
# [14] = test system: R275C/beta2Delta; assay: as above; settings: at 30 µM
# [15] = test system: R275C/beta4; assay: as above; settings: at 30 µM
# [16] = test system: R275C/Slo1WT/beta2; assay: as above; settings: at 30 µM
# [17] = sensitizers of A549 cells to miR-34 induction, primary screen, imaging, A549 dox-inducible miR-34, nuclei and caspase counts (AID 1347080;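 active means compounds whose cell count with miR-34 switched on is under 0.7 times the count with it off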); settings: A549 miR-34 inducible, Hoechst nuclei count, 48 h
# [18] = viability rescue of complex I mutant cybrids, primary screen, cell-based, galactose medium, ATP luminescence (AID 1645843;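 active means z-score of at least 1.8 in each of two replicates, scored against plate mean and spread of sample wells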;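 further: positive z means more ATP and so rescue of galactose-driven cybrid death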); settings: complex I mutant cybrid cells, 72 h, stronger effect = higher value
# [19] = test system: Neuropilin-2 / VEGF-C interaction (human); assay: inhibitors of NRP2–VEGF-C binding, biochemical, microplate binding format, z-score (AID 743281; call rule not given here); settings: microplate NRP2/VEGF-C binding assay; stronger effect = lower value
# [20] = stronger effect = lower value, cell number ratio, induced over uninduced
# [21] = measured here: relative caspase fold change +Dox/-Dox
# [22] = measured here: total cells with miR-34 induction, stronger effect = lower value
# [23] = measured here: total cells without miR-34 induction
# Calcium-activated potassium channel subunit alpha-1 (Homo sapiens) + Leucine-rich repeat-containing protein 26 (Homo sapiens), sequence (Q2I0M4 whole entry, looked up, one chain of several): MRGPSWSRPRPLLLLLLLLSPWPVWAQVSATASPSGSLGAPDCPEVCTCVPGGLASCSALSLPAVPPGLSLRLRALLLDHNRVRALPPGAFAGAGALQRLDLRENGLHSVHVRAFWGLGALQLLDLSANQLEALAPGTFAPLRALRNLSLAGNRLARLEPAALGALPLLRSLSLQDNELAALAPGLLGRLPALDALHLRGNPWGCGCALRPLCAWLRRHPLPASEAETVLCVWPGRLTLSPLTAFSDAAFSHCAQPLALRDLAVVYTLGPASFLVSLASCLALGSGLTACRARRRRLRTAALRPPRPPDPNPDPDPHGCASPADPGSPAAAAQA
compound,measurement,setting,value
CC(=O)OCC(=O)[C@@]1(O)CC[C@H]2[C@@H]3CCC4=CC(=O)CCC4(C)[C@H]3[C@@H](O)CC21C (stereo partly specified),mean signal,[1],278 (inactive)
C=CC1=C(C(=O)O)N2C(=O)[C@@H](NC(=O)C(=NOCC(=O)O)c3csc(N)n3)[C@H]2SC1,parasite load remaining,[2],68.9% (inactive)
same,viability,[2],69.9%
same,fluorescence ratio,[3],1.01 (inactive)
same,inhibition,[4],27.7% (active)
same,inhibition,[5],94.9% (active)
same,fluorescence ratio,[6],0.95 (inactive)
same,log fold change Tl+ flux,[7],0.0111 (inactive)
same,log fold change Tl+ flux,[8],-0.0102 (inactive)
same,log fold change Tl+ flux,[9],0.02 (inactive)
same,log fold change Tl+ flux,[10],0.0293 (inactive)
same,log fold change Tl+ flux,[11],0.111 (active)
same,log fold change Tl+ flux,[12],-0.011 (inactive)
same,log fold change Tl+ flux,[13],-0.021 (inactive)
same,log fold change Tl+ flux,[14],0.0194 (inactive)
same,log fold change Tl+ flux,[15],0.0168 (inactive)
same,log fold change Tl+ flux,[16],0.00126 (inactive)
O=C1N=C(O)CN1N=Cc1ccc(-c2ccc([N+](=O)[O-])cc2)o1,parasite load remaining,[2],10.7% (inactive)
same,viability,[2],83.3%
same,fluorescence ratio,[3],1.04 (inactive)
same,inhibition,[4],0.45% (inactive)
same,inhibition,[5],7.91% (inactive)
same,fluorescence ratio,[6],0.97 (inactive)
same,fold change,[17]; [20],0.951 (inactive)
same,fold change,[17]; [21],1.68
same,cell count,[17]; [22],7170
same,cell count,[17]; [23],7540
same,z-score,[18],-0.1 (inactive)
same,log fold change Tl+ flux,[7],0.0284 (inactive)
same,log fold change Tl+ flux,[8],0.16 (active)
same,log fold change Tl+ flux,[9],0.0246 (inactive)
same,log fold change Tl+ flux,[10],-0.0396 (inactive)
same,log fold change Tl+ flux,[11],0.0789 (inactive)
same,log fold change Tl+ flux,[12],0.0615 (inactive)
same,log fold change Tl+ flux,[13],0.0553 (inactive)
same,log fold change Tl+ flux,[14],0.0141 (inactive)
same,log fold change Tl+ flux,[15],0.0532 (inactive)
same,log fold change Tl+ flux,[16],0.0367 (inactive)
CO[C@H]1/C=C/O[C@@]2(C)Oc3c(C)c(O)c4c(O)c(c(C=NN5CCN(C6CCCC6)CC5)c(O)c4c3C2=O)NC(=O)/C(C)=C\C=C\[C@H](C)[C@H](O)[C@@H](C)[C@@H](O)[C@@H](C)[C@H](OC(C)=O)[C@@H]1C,parasite load remaining,[2],21% (inactive)
same,viability,[2],92%
same,fluorescence ratio,[3],1.06 (inactive)
same,inhibition,[4],-0.45% (inactive)
same,inhibition,[5],-0.48% (inactive)
same,fluorescence ratio,[6],0.94 (inactive)
same,fold change,[17]; [20],0.995 (inactive)
same,fold change,[17]; [21],1.52
same,cell count,[17]; [22],8010
same,cell count,[17]; [23],8050
same,z-score,[18],-1.41 (inactive)
same,log fold change Tl+ flux,[7],0.0494 (inactive)
same,log fold change Tl+ flux,[8],0.0885 (inactive)
same,log fold change Tl+ flux,[9],0.179 (active)
same,log fold change Tl+ flux,[10],0.152 (active)
same,log fold change Tl+ flux,[11],0.0279 (inactive)
same,log fold change Tl+ flux,[12],0.0114 (inactive)
same,log fold change Tl+ flux,[13],0.161 (active)
same,log fold change Tl+ flux,[14],0.0213 (inactive)
same,log fold change Tl+ flux,[15],0.283 (active)
same,log fold change Tl+ flux,[16],0.0216 (inactive)
N[C@@H](C(=O)N[C@@H]1C(=O)N2C(C(=O)O)=C(CSc3cn[nH]n3)CS[C@H]12)c1ccc(O)cc1 (tested in a mixture with another compound),parasite load remaining,[2],100% (inactive)
same,viability,[2],72.4%
same,fluorescence ratio,[3],1.06 (inactive)
same,inhibition,[4],21.8% (active)
same,inhibition,[5],56.1% (active)
same,fluorescence ratio,[6],1.01 (inactive)
same,log fold change Tl+ flux,[7],0.0279 (inactive)
same,log fold change Tl+ flux,[8],-0.0559 (inactive)
same,log fold change Tl+ flux,[9],0.00568 (inactive)
same,log fold change Tl+ flux,[10],-0.0478 (inactive)
same,log fold change Tl+ flux,[11],0.0418 (inactive)
same,log fold change Tl+ flux,[12],-0.0506 (inactive)
same,log fold change Tl+ flux,[13],0.00628 (inactive)
same,log fold change Tl+ flux,[14],0.0029 (inactive)
same,log fold change Tl+ flux,[15],-0.00667 (inactive)
same,log fold change Tl+ flux,[16],0.00247 (inactive)
CC(=O)OCC(=O)C12OC(C)(C)O[C@@H]1C[C@H]1[C@@H]3C[C@H](F)C4=CC(=O)C=CC4(C)[C@@]3(F)[C@@H](O)CC12C (stereo partly specified),mean signal,[1],228 (inactive)
COc1cc(N)c(Cl)cc1C(=O)N[C@@H]1CCN(CCCOc2ccc(F)cc2)C[C@@H]1OC,parasite load remaining,[2],13.5% (inactive)
same,viability,[2],57.3%
same,fluorescence ratio,[3],1 (inactive)
same,inhibition,[4],-2.77% (inactive)
same,inhibition,[5],-0.1% (inactive)
same,fluorescence ratio,[6],0.96 (inactive)
same,z-score,[19],-0.527 (inactive)
same,mean signal,[1],277 (inactive)
same,fold change,[17]; [20],0.991 (inactive)
same,fold change,[17]; [21],0.684
same,cell count,[17]; [22],6800
same,cell count,[17]; [23],6860
same,z-score,[18],-0.47 (inactive)
same,log fold change Tl+ flux,[7],0.00662 (inactive)
same,log fold change Tl+ flux,[9],0.0148 (inactive)
same,log fold change Tl+ flux,[11],-0.0526 (inactive)
same,log fold change Tl+ flux,[12],0.0357 (inactive)
same,log fold change Tl+ flux,[13],-0.0487 (inactive)
same,log fold change Tl+ flux,[14],0.039 (inactive)
CC1c2cccc(O)c2C(O)=C2C(=O)[C@]3(O)C(O)=C(C(N)=O)C(=O)[C@@H](N(C)C)[C@@H]3C[C@@H]21 (stereo partly specified),parasite load remaining,[2],60.3% (inactive)
same,viability,[2],97.3%
same,fluorescence ratio,[3],1.04 (inactive)
same,inhibition,[4],-1.36% (inactive)
same,inhibition,[5],28.5% (active)
same,fluorescence ratio,[6],0.95 (inactive)
same,fold change,[17]; [20],1 (inactive)
same,fold change,[17]; [21],1.44
same,cell count,[17]; [22],11000
same,cell count,[17]; [23],11000
same,z-score,[18],-0.345 (inactive)
same,log fold change Tl+ flux,[7],-0.00643 (inactive)
same,log fold change Tl+ flux,[8],-0.038 (inactive)
same,log fold change Tl+ flux,[9],0.00306 (inactive)
same,log fold change Tl+ flux,[10],-0.0368 (inactive)
same,log fold change Tl+ flux,[11],0.011 (inactive)
same,log fold change Tl+ flux,[12],-0.004 (inactive)
same,log fold change Tl+ flux,[13],-0.0442 (inactive)
same,log fold change Tl+ flux,[14],-0.00508 (inactive)
same,log fold change Tl+ flux,[15],0.0272 (inactive)
same,log fold change Tl+ flux,[16],0.0157 (inactive)
